PrP 5UTR inh = suppresses PrP 5' UTR mRNA reporter expression | inhibition, % (no concentration beside the values) | cell-based PrP 5' UTR mRNA reporter, plate reader | 340,000 compounds, 0.35% hits | AID 488862; in the data active = inhibition above about 52%; note: 0 = median of the neutral control wells
BJeLR viability = BJeLR cell viability loss | BJeLR (HRASV12) viability, CellTiter-Glo ATP luminescence, 48 h | 300,000 compounds, 0.17% hits | inhibition, % (no concentration beside the values) | AID 1554; in the data active = inhibition above about 50%
PrPC TRFRET = cell surface PrPC inhibition, primary TR-FRET screen; TR-FRET read-out; inhibition, % at 13.8 µM; P04156; 370,000 compounds, 0.43% hits; AID 720596; in the data active = inhibition above about 24%; note: 0% = median of the test wells and 100% = reference compound wells
PriA SSB inh = inhibitors of Klebsiella pneumoniae PriA binding to SSB C-terminal tail. AlphaScreen SSBct-PriA binding, biotinylated peptide. inhibition, % at 33 µM. 430,000 compounds, 0.6% hits. AID 1272365; in the data active = inhibition mostly above about 37%, no sharp cut-off; inactive = mostly below about 20%;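 note: plate controls were negative control peptide for no effect and reference peptide for full effect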
3CLpro inhibitor = SARS-CoV 3CLpro protease inhibition; P0C6X7; recombinant SARS-CoV 3CLpro, quenched FRET peptide cleavage; inhibition, % at 6 µM; 290,000 compounds, 0.14% hits; in the data active = inhibition above about 12%
PrPC TRFRET cf = confirmation of inhibitors of cell surface human prion protein; shares compounds with PrPC TRFRET; cell surface PrPC level, TR-FRET; inhibition, % at 13.8 µM; 1,500 compounds, 65% hits; AID 743200; in the data active = inhibition above about 25%
LD9 tox = counter-screen for PrPc inhibitors: cytotoxicity in LD9 cells; inhibition, % at 13.8 µM; luminescence viability; AID 743201; 1,500 compounds, 29% hits; shares compounds with PrPC TRFRET; in the data active = inhibition above about 9.5%
An asterisk follows results filed as active. Hits are enriched below; roughly 1.2% of the tested compounds scored in any of these assays.

`Nc1nc(-c2ccncc2)cs1` gave PriA SSB inh -9.
`N#Cc1c(N)n(C2OC(CO)C(O)C2O)c2ncnc(N)c12` (stereo not given) gave PrP 5UTR inh 55, PrPC TRFRET 26*, PriA SSB inh -17, PrPC TRFRET cf 30* and LD9 tox 34*.
`COc1ccc(NC(=O)c2cc(-c3cc(Cl)ccc3C)n[nH]2)cc1OC` gave PrPC TRFRET 25*, PrPC TRFRET cf 28* and LD9 tox 15*.
For Cc1ccnc2nc(C(=O)Nc3nc(-c4ccccc4Cl)cs3)nn12 the results were PriA SSB inh 38.
`Cc1ccc(C(=O)NCCc2ccncc2)cc1` gave PrP 5UTR inh -33, BJeLR viability 2, PrPC TRFRET -7, PriA SSB inh -14 and 3CLpro inhibitor 1.
For Nc1onc2c1CSC2 the results were PriA SSB inh -16.
`Cc1c(C(=O)O)oc2c3c(ccc12)OCCO3` gave PrP 5UTR inh -29, BJeLR viability 1, PrPC TRFRET 26*, PriA SSB inh -6, 3CLpro inhibitor -2, PrPC TRFRET cf 31* and LD9 tox 1.
Screening COc1ccc(OC)c(C2NC(=O)N(C)C(C)=C2C(=O)OCc2ccccc2)c1 (stereo not given) returned PrP 5UTR inh 13, BJeLR viability -6, PrPC TRFRET 68*, PriA SSB inh -6, 3CLpro inhibitor 1, PrPC TRFRET cf 79* and LD9 tox -4.
Screening COc1ccc(F)cc1S(=O)(=O)Nc1cccc(-c2csc3nc(C)cc(=O)n23)c1 returned PriA SSB inh 4.
CCCCCN1C(=O)c2cc(OC)ccc2[C@@]2(C(=O)OCC)Cc3cc(Cl)ccc3[C@@H]12 was read as PrPC TRFRET 33*, PrPC TRFRET cf 47* and LD9 tox 99*.
N#Cc1ccccc1NC(=O)CSc1nnc(-c2ccc(F)cc2)n1-c1ccccc1 was read as PrP 5UTR inh -2, BJeLR viability -3, PrPC TRFRET 38*, PriA SSB inh -9, 3CLpro inhibitor 0, PrPC TRFRET cf 29* and LD9 tox 2.
For COc1ccccc1OCC(=O)NCCN1CCN(c2ccccc2F)CC1 the results were PriA SSB inh -8.
For Cc1[nH]n(-c2ccccc2)c(=O)c1/C=N/NC(=O)C(C)C the results were PrP 5UTR inh -10, BJeLR viability 3, PrPC TRFRET 29*, 3CLpro inhibitor 1, PrPC TRFRET cf 43* and LD9 tox 5.
`CCOC(=O)[C@]12Cc3cc(OC)ccc3[C@H]1N(C1CCCCC1)C(=O)c1ccccc12` gave PrPC TRFRET 26*, PrPC TRFRET cf 42* and LD9 tox 95*.
CNC(=S)/N=C/NOCc1ccc(Cl)cc1Cl was read as PrP 5UTR inh -31, BJeLR viability 3, PrPC TRFRET 36*, 3CLpro inhibitor 7, PrPC TRFRET cf 45* and LD9 tox 35*.
For COc1cc(N(C)C)ccc1C=c1c2ccccc2n2c1cc(-c1ccccc1)[n+]2C the results were PrP 5UTR inh -24, PrPC TRFRET 31*, PriA SSB inh 92, PrPC TRFRET cf 48* and LD9 tox 68*.
CC(=O)c1cccc(NC(=O)C2CCN(c3ccc(-c4ccco4)nn3)CC2)c1 was read as PriA SSB inh -24.
COc1cccc(N2CC(C(=O)Nc3ccc(-n4nnn(C)c4=O)cc3)CC2=O)c1 (stereo not given) was read as PriA SSB inh 2.
For COc1cc(C(=O)N[C@@H](C)C(=O)N2CCC3(CC2)NCCc2[nH]cnc23)cc(OC)c1OC the results were PrP 5UTR inh -28, BJeLR viability 4, PrPC TRFRET 25*, PriA SSB inh -2, 3CLpro inhibitor -6, PrPC TRFRET cf 6 and LD9 tox 4.
Screening COc1nccnc1OC1CCN(C(=O)CCc2c(C)noc2C)C1 (stereo not given) returned PriA SSB inh 1.
`Cc1occc1C(=O)N1CCN(C(=O)C2CCCO2)CC1` (stereo not given) gave PrP 5UTR inh -3, BJeLR viability 9, PrPC TRFRET 47*, PriA SSB inh -9, 3CLpro inhibitor -1, PrPC TRFRET cf 5 and LD9 tox -2.
For O=C(Nc1nc(-c2nc3ccccc3s2)cs1)c1ccc(Br)s1 the results were PriA SSB inh -4.
Screening Cc1cc(C(=O)NN=C2CC(=O)c3ccccc32)c(C)n1-c1ccc(F)cc1 returned PriA SSB inh 6.
`O=C1C2C3c4ccccc4C(c4ccccc43)C2C(=O)N1n1cnnc1` (stereo not given) gave PriA SSB inh 7.
CCC(C)n1ncn(-c2ccc(N3CCN(c4ccc(O)cc4)CC3)cc2)c1=O (stereo not given) was read as PrP 5UTR inh -2, BJeLR viability -20, PrPC TRFRET 25*, PriA SSB inh 11, 3CLpro inhibitor 6, PrPC TRFRET cf 30* and LD9 tox -8.
Screening CC#CC[N+](C)(C)CCCCCCCCCCCC returned PrP 5UTR inh -13, BJeLR viability 17, PrPC TRFRET 25*, PriA SSB inh -17, 3CLpro inhibitor 2, PrPC TRFRET cf 28* and LD9 tox 16*.
`Brc1ccc2ncnc(NCc3ccccc3)c2c1` gave PrP 5UTR inh 15, BJeLR viability 10, PrPC TRFRET 48*, PriA SSB inh -27, 3CLpro inhibitor 1, PrPC TRFRET cf 50* and LD9 tox 12*.
`CS(=O)(=O)Nc1ccccc1C(=O)N1CCOCC1` gave PrP 5UTR inh -30, BJeLR viability 4, PrPC TRFRET 34*, PriA SSB inh -3, 3CLpro inhibitor 4, PrPC TRFRET cf 9 and LD9 tox -5.
Cc1cc2cc(CNC(=O)Nc3ccc(Cl)c(Cl)c3)ccc2[nH]1 was read as PriA SSB inh 4.
O=C1NC[C@@H](CCCCN2C[C@H](Cc3ccc(O)cc3)N(CC3CCCCC3)C(=O)C2=O)N(Cc2ccccc2)C1=O was read as PrPC TRFRET 10.
